# Measured values published in PubChem BioAssay (NCATS).
# Values joined by “and” are separate entries in the source; they are usually repeats but may differ in a detail not shown here. Equal values may be shown once. Results filed as inconclusive are left out. A call without a number means that no potency is given here. Active and inactive are the calls of the source. Calls come from the whole dose curve.
# Assays:
# [1] = Cytotoxicity counterscreen for inhibitors of SARS-CoV-2 cell entry (AID 1645845); note: nearly all actives have a fitted effect of over 50% in size
# Method in brief: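 After a 15 min room-temperature ATPLite 1step step, luminescence reflected ATP remaining in HEK293-ACE2 cells exposed to compound for 1 h plus 48 h at 37 C, with percent activity set by cell and no-cell controls.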
# [2] = Primary qHTS to identify inhibitors of SARS-CoV-2 cell entry (AID 1645846); settings: activity change, negative = inhibition: at 57.1 µM (top of the series) unless noted; note: nearly all actives have a fitted effect of over 45% in size
# Method in brief: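 Data are normalized to wells receiving SARS-CoV-2-S pseudoparticles and those given bald particles. Entry signal was luciferase luminescence in stable hACE2 Expi293F cells, 48 hr post-infection, after 1 hr compound pretreatment.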
# [3] = VSVG counterscreen qHTS to identify inhibitors of SARS-CoV-2 cell entry (AID 1645847); note: nearly all actives have a fitted effect of over 65% in size
# Method in brief: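 Counterscreen using VSV-G (not spike) pseudotyped MLV particles on ACE2-expressing Expi293F cells after 1 h compound preincubation; infection ran 48 h at 37 °C. Data normalized to VSV-G PP and bald-PP wells.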
# Potency is the fitted concentration of half-maximal effect.
smiles,measurement,setting,value
CN(C(=O)C(Cl)Cl)c1ccc(OC(=O)c2ccco2)cc1,Potency,[1],inactive
same,Potency,[2],inactive
Clc1ccc2ncc(-c3cccc(NC4CNC4)n3)n2c1,Potency,[1],inactive
same,"activity change, negative = inhibition",[2],-15.1%
Nc1nc2c(ncn2CCC(CO)CO)c(=O)[nH]1,Potency,[1],inactive
same,"activity change, negative = inhibition",[2],-17.9%
CCOC(CN1C(=O)[C@](CC(=O)Nc2ccc(C)cc2)(NC(=O)Nc2ccc(C)cc2)c2ccccc21)OCC,Potency,[1],inactive
COc1cc2c(cc1OC)CC(=O)N(CCCN(C)C[C@H]1Cc3cc(OC)c(OC)cc31)CC2,Potency,[1],inactive
same,"activity change, negative = inhibition",[2],-5.42% and -13.8%
Cn1cc(-c2ccc3nnc(Sc4ccc5ncccc5c4)n3n2)cn1,Potency,[1],inactive
same,Potency,[2],inactive
COc1ccccc1O,Potency,[1],inactive
same,Potency,[2],inactive
CCN(c1ccccc1)c1cc(NC)[n+](C)c(C)n1,Potency,[1],inactive
same,"activity change, negative = inhibition",[2],3.72%
CC(C)(C)NCC(O)c1ccc(O)c(CO)c1 (stereo not drawn),Potency,[1],inactive
same,Potency,[2],inactive
CC(C)(Sc1ccc(CCN(CCCCC2CCCCC2)C(=O)NC2CCCCC2)cc1)C(=O)O,Potency,[1],inactive
same,"activity change, negative = inhibition",[2],4.91%
O=C(O)CCC1CCC(c2cc(F)ccc2F)(S(=O)(=O)c2ccc(Cl)cc2)CC1 (stereo not drawn),Potency,[1],inactive
same,"activity change, negative = inhibition",[2],-2.05%
NC(=O)c1ccc(I)c([N+](=O)[O-])c1,Potency,[1],inactive
same,"activity change, negative = inhibition",[2],-6.13%
CN1[C@@H]2CC[C@H]1CC(OC(=O)C(O)c1ccccc1)C2 (stereo partly drawn),Potency,[1],inactive
same,"activity change, negative = inhibition",[2],-6.45%
Cc1ccc(NC(=O)c2cccc(C(C)(C)C#N)c2)cc1Nc1ccc2ncn(C)c(=O)c2c1,Potency,[1],inactive
O=C(O)c1ccc2cc(-c3ccc(O)c(C45CC6CC(CC(C6)C4)C5)c3)ccc2c1,Potency,[1],3.16 µM (active)
same,Potency,[2],1.58 µM (active)
CC[C@@H](C)[C@H](NC(=O)[C@H](CC1CCCCC1)NC(=O)c1ccno1)C(=O)N1CCC2(CCc3ccccc32)CC1,Potency,[1],inactive
same,Potency,[2],inactive
CC(=O)OCC(=O)[C@@]1(O)[C@H](C)C[C@H]2[C@@H]3C=C(C)C4=Cc5c(cnn5-c5ccccc5)C[C@]4(C)[C@@H]3[C@@H](O)C[C@@]21C,Potency,[1],inactive
same,Potency,[2],inactive
COc1cc2c(Oc3ccc(NC(=O)C4(C(=O)Nc5ccc(F)cc5)CC4)cc3F)ccnc2cc1OCCCN1CCOCC1,Potency,[1],31.6 µM (active)
same,Potency,[2],8.91 µM (active)
O=C(O)CC(O)C(=O)O (stereo not drawn),Potency,[1],inactive
same,Potency,[2],inactive
CCCCCCCC(=O)OCC(O)CO (stereo not drawn),Potency,[1],inactive
same,"activity change, negative = inhibition",[2],-24.7%
Fc1cc(-c2cccc3ncc(-c4cnn(C5CCNCC5)c4)nc23)cc(F)c1CN1CCOCC1,Potency,[1],31.6 µM (active)
same,Potency,[2],12.6 µM (active)
CS(=O)(=O)Oc1ccc2c(NC(N)=O)c(C(=O)c3ccc(Cl)cc3Cl)oc2c1,Potency,[1],inactive
same,Potency,[2],inactive
Cn1c2cc(S(C)=O)sc2c2cnn(Cc3cccc(N)c3)c(=O)c21 (stereo not drawn),Potency,[1],inactive
same,"activity change, negative = inhibition",[2],-23.3%
C[C@H](CN1CCCC1)C(=O)c1ccc(C(F)(F)F)cc1,Potency,[1],inactive
same,"activity change, negative = inhibition",[2],-4.68%
CCCn1c(=O)c2[nH]c(C34CC5CC3C[C@@H](C5)C4)nc2n(CCC)c1=O,Potency,[1],inactive
same,"activity change, negative = inhibition",[2],-12.4%
C[C@@H](Oc1cc(-c2cnn(C3CCNCC3)c2)cnc1N)c1c(Cl)ccc(F)c1Cl,Potency,[1],25.1 µM (active)
same,Potency,[2],11.2 µM (active)
CC(=O)N[C@@H](Cc1ccc(O)cc1)C(=O)O,Potency,[1],inactive
same,Potency,[2],inactive
CC1(C)Cc2c(-c3ccccc3)c(-c3ccc(Cl)cc3)c(CC(=O)O)n2C1,Potency,[1],inactive
same,"activity change, negative = inhibition",[2],-28.3%
C1CCC(NC2CCCCC2)CC1,Potency,[1],inactive
same,Potency,[2],inactive
CC(C)Oc1cc(Nc2nc(N[C@@H](C)c3ccc(F)cn3)ncc2Cl)[nH]n1,Potency,[1],inactive
CC(C)C[C@H](NC(=O)[C@@H](O)[C@H](N)Cc1ccccc1)C(=O)O,Potency,[1],inactive
same,"activity change, negative = inhibition",[2],-29.5%
CC(=O)Oc1ccccc1C(=O)O,Potency,[1],inactive
same,Potency,[2],inactive
N#C/C(=C1\SCC(c2ccccc2Cl)S1)n1ccnc1 (stereo not drawn),Potency,[1],inactive
same,Potency,[2],inactive
NC(=O)c1ccc(-c2nc(-c3ccc4c(c3)OCO4)c(-c3ccccn3)[nH]2)cc1,Potency,[1],inactive
Cc1ccccc1-n1c(Cn2ncc3c(N)ncnc32)nc2cccc(C)c2c1=O,Potency,[1],inactive
same,"activity change, negative = inhibition",[2],-50.6%
N#Cc1c(O)c2c(-c3ccc(-c4ccccc4O)cc3)csc2[nH]c1=O,Potency,[1],inactive
same,"activity change, negative = inhibition",[2],3.57%
CCCOC(=O)c1ccc(O)cc1,Potency,[1],inactive
same,Potency,[2],inactive
[O-][n+]1cccc(/C(Cl)=N/OC[C@@H](O)CN2CCCCC2)c1,Potency,[1],inactive
same,Potency,[2],inactive
CS(=O)(=O)Nc1ccc([N+](=O)[O-])cc1Oc1ccccc1,Potency,[1],inactive
same,"activity change, negative = inhibition",[2],-13.1% and -8.45%
N#Cc1ccc(NC(=O)Nc2ccccc2Br)c2n[nH]nc12,Potency,[1],inactive
same,Potency,[2],inactive
OCCn1cc(-c2cnc3nnn(Cc4ccc5ncccc5c4)c3n2)cn1,Potency,[1],inactive
same,Potency,[2],inactive
CCc1c(C)[nH]c2c1C(=O)C(CN1CCOCC1)CC2 (stereo not drawn),Potency,[1],inactive
same,Potency,[2],inactive
C[C@H](NC(=O)Cc1cc(F)cc(F)c1)C(=O)N[C@@H]1C(=O)N(C)c2ccccc2-c2ccccc21,Potency,[1],inactive
same,"activity change, negative = inhibition",[2],3.07%
CNC(=O)c1ccc(N2C(=S)N(c3ccc(C#N)c(C(F)(F)F)c3)C(=O)C2(C)C)cc1F,Potency,[1],inactive
same,Potency,[2],22.4 µM (active)
C=CCNC(N)=S,Potency,[1],inactive
same,Potency,[2],inactive
O=C(NCCCNc1nc(Nc2cccc(NC(=O)N3CCCC3)c2)ncc1I)c1cccs1,Potency,[1],inactive
same,Potency,[2],inactive
Cc1ccc(C(=O)Nc2ccc(CN3CCN(C)CC3)c(C(F)(F)F)c2)cc1C#Cc1cnc2cccnn12,Potency,[1],31.6 µM (active)
same,Potency,[2],8.91 µM (active)
CC[C@H](Nc1ncnc2nc[nH]c12)c1nc2cccc(F)c2c(=O)n1-c1ccccc1,Potency,[1],inactive
same,"activity change, negative = inhibition",[2],-11%
CCOC(=O)[C@@H](N)CCC(=O)N[C@@H](CSCc1ccccc1)C(=O)N[C@@H](C(=O)OCC)c1ccccc1,Potency,[1],inactive
same,"activity change, negative = inhibition",[2],0.458%
CCN(CC)CCn1c(=O)c(Cc2ccc(OC)cc2)nc2ccccc21,Potency,[1],inactive
same,"activity change, negative = inhibition",[2],-28.6%
Fc1ccc(Cl)cc1-c1nc(Nc2ccncc2)c2nccnc2n1,Potency,[1],inactive
same,"activity change, negative = inhibition",[2],-13.6%
CC1=NN(c2ccccc2)C(=O)C1,Potency,[1],inactive
same,"activity change, negative = inhibition",[2],0.769% and -7.18%
O=C1C(Cl)=C(NCCN2CCOCC2)C(=O)c2ncccc21,Potency,[1],28.2 µM (active)
same,Potency,[2],11.2 µM (active)
Cc1cc(C(=O)NNCc2ccccc2)no1,Potency,[1],inactive
same,"activity change, negative = inhibition",[2],-26.2% [at 114 µM]
CC1(C)CCC(c2ccc(Cl)cc2)=C(CN2CCN(c3ccc(C(=O)NS(=O)(=O)c4ccc(N[C@H](CCN5CCOCC5)CSc5ccccc5)c(S(=O)(=O)C(F)(F)F)c4)cc3)CC2)C1,Potency,[1],inactive
same,Potency,[2],inactive
CCCCCCCCCCCCCC(=O)N[C@H](CO)[C@H](O)c1ccc([N+](=O)[O-])cc1,Potency,[1],inactive
same,Potency,[2],inactive
CN1CCN(c2c(F)cc3c(=O)c(C(=O)O)cn4c3c2OCN4C)CC1,Potency,[1],inactive
same,Potency,[2],inactive
CC(C)c1ccccc1Cc1cc(C(=O)Nc2ccc(S(=O)(=O)c3ccccc3C(C)(C)C)cc2)c(O)c(O)c1O,Potency,[1],inactive
same,Potency,[2],inactive
CC[N+](C)(CC)CCOC(=O)C(O)(c1ccccc1)C1CCCCC1 (stereo not drawn),Potency,[1],inactive
same,Potency,[2],inactive
O=C1NS(=O)(=O)c2ccccc21,Potency,[1],inactive
same,"activity change, negative = inhibition",[2],-23.6%
O=[N+]([O-])c1ccc([As](=O)(O)O)cc1,Potency,[1],inactive
same,"activity change, negative = inhibition",[2],1.4%
CC(C)(C)C(O)/C=C/c1ccc2c(c1)OCO2 (stereo not drawn),Potency,[1],inactive
same,"activity change, negative = inhibition",[2],-17.5%
CN[C@@H](C)C(=O)N[C@H]1CCCC[C@H]2CC[C@@H](C(=O)N[C@@H](c3ccccc3)c3cn(CCCCc4ccc(CCCCn5cc([C@@H](NC(=O)[C@@H]6CC[C@@H]7CCCC[C@H](NC(=O)[C@H](C)NC)C(=O)N76)c6ccccc6)nn5)cc4)nn3)N2C1=O,Potency,[1],inactive
same,"activity change, negative = inhibition",[2],-12%
Cc1cccc(-c2nn(C(=S)Nc3ccccc3)cc2-c2ccnc3ccccc23)n1,Potency,[1],inactive
same,Potency,[2],inactive
COc1cc(Nc2ncc(F)c(Nc3ccc4c(n3)NC(=O)C(C)(C)O4)n2)cc(OC)c1OC,Potency,[1],inactive
same,Potency,[2],inactive
Cc1nnc(C(C)C)n1C1CC2CCC(C1)N2CC[C@H](NC(=O)C1CCC(F)(F)CC1)c1ccccc1 (stereo partly drawn),Potency,[1],inactive
same,"activity change, negative = inhibition",[2],2.02% and -27.6%
CC(=O)Oc1cccc(C)c1,Potency,[1],inactive
same,"activity change, negative = inhibition",[2],0.724%
Cc1nc(N)sc1-c1ccnc(Nc2ccc(N3CCOCC3)cc2)n1,Potency,[1],3.16 µM (active)
same,Potency,[2],3.16 µM (active)
Cn1cc(-c2[nH]c3cc(NC(=O)[C@H](N)C4CCCCC4)cc4c3c2C=NNC4=O)cn1,Potency,[1],15.8 µM (active)
same,Potency,[2],8.91 µM (active)
C#CC(C)(CC)OC(=O)c1ccccc1C(=O)O (stereo not drawn),Potency,[1],inactive
same,"activity change, negative = inhibition",[2],3.66%
CCOc1cc2ncc(C#N)c(Nc3ccc(OCc4ccccn4)c(Cl)c3)c2cc1NC(=O)/C=C/CN(C)C,Potency,[1],inactive
same,Potency,[2],8.91 µM (active) and 2.51 µM (active)
NC(=O)c1ccc(N(C(N)=O)c2c(F)cccc2F)nc1-c1ccc(F)cc1F,Potency,[1],inactive
same,"activity change, negative = inhibition",[2],-20.8%
Cn1cc(-c2ccc3nnc(C(F)(F)c4ccc5ncccc5c4)n3n2)cn1,Potency,[1],inactive
same,Potency,[2],inactive
CC(=O)N[C@@H](CCC(N)=O)C(=O)O,Potency,[1],inactive
same,"activity change, negative = inhibition",[2],-25.1%
CC(C)OC(=O)C1=CN(C(=O)c2ccc(F)c(F)c2)CC(C)(C)c2c1[nH]c1ccccc21,Potency,[1],inactive
same,"activity change, negative = inhibition",[2],-3.59%
CC(C)(C)C(=O)Oc1ccc2c(c1)nc(NC(=O)c1cccc([N+](=O)[O-])c1)n2CCCO,Potency,[1],inactive
same,"activity change, negative = inhibition",[2],-6.43%
CC(=O)Nc1ccc(O)cc1,Potency,[1],inactive
same,"activity change, negative = inhibition",[2],-27.9%
N#CCNC(=O)c1ccc(-c2ccnc(Nc3ccc(N4CCOCC4)cc3)n2)cc1,Potency,[1],31.6 µM (active)
same,Potency,[2],10 µM (active)
same,Potency,[3],6.81 µM (active)
CCN1CCN(c2cc3c(cc2F)c(=O)c(C(=O)O)cn3C2CC2)CC1,Potency,[1],inactive
same,Potency,[2],inactive
c1ccc2[nH]ccc2c1,Potency,[1],inactive
same,Potency,[2],inactive
C=C1C(=CC=C2CCC[C@]3(C)[C@@H]([C@H](C)C=C[C@H](C)C(C)C)CC[C@@H]23)C[C@@H](O)C[C@@H]1O,Potency,[1],inactive
same,Potency,[2],inactive
Nc1nc(-c2nn(Cc3ccccc3F)c3ncccc23)nc(N)c1N1CCOCC1,Potency,[1],inactive
same,Potency,[2],inactive
O=C(Nc1ccc(OC(F)(F)F)cc1)c1sccc1NCc1ccnc2ccccc12,Potency,[1],inactive
same,"activity change, negative = inhibition",[2],-18%
